This is an account of results in PubChem BioAssay (NCI).

The panel holds about 79,000 compounds, 15% with a hit somewhere; the sample as a whole holds those more often. A number with no mark means an inactive call. The source made the active and inactive calls. Cut-off read from the data, not from the text of the source: active = growth inhibition above about 70%; inactive = the rest.

Assay [1] in a line: NCI Yeast Anticancer Drug Screen. Data for the rad50 strain (AID 155).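 Note: 0% = growth of vehicle-only cultures of the same strain.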 Conditions: S. cerevisiae rad50 strain growth inhibition, stronger effect = higher value. In outline:
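Yeast carrying a defined DNA repair defect were exposed to test compounds, and growth was compared with vehicle-treated controls to give percent inhibition.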

The nature of assay [2]: NCI Yeast Anticancer Drug Screen. Data for the mec2-1 strain (AID 157). Particulars: S. cerevisiae mec2-1 strain, stronger effect = higher value. The gist of the method:
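Vehicle-treated cultures served as reference for growth inhibition of compound-exposed mec2-1 yeast.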

Assay [3] in a line: NCI Yeast Anticancer Drug Screen. Data for the sgs1 mgt1 strain (AID 161).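 Note: 0% = growth of cultures given vehicle only.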 Particulars: S. cerevisiae sgs1 mgt1 strain, stronger effect = higher value. The gist of the method:
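Genetically altered yeast, compound exposure, growth inhibition relative to vehicle.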

The nature of assay [4]: NCI Yeast Anticancer Drug Screen. Data for the cln2 rad14 strain (AID 165).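 Note: 0% = growth equal to vehicle treated cultures.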 Conditions: S. cerevisiae cln2 rad14 strain, stronger effect = higher value. In outline: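 Each compound was tested on cln2 rad14 yeast. Inhibition of growth was calculated against vehicle-exposed controls.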
Assay [5] in a line: NCI Yeast Anticancer Drug Screen. Data for the bub3 strain (AID 167). Particulars: S. cerevisiae bub3 mutant strain, stronger effect = higher value. The gist of the method: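 Compounds were applied to a genetically altered yeast strain carrying a cell-cycle control defect. Growth inhibition was scored against vehicle-treated controls.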
Assay [6] in a line: NCI Yeast Anticancer Drug Screen. Data for the mlh1 rad18 strain (AID 175). Particulars: S. cerevisiae mlh1 rad18 strain growth inhibition, stronger effect = higher value. In outline:
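Vehicle-treated cultures served as the reference for growth inhibition in a yeast strain carrying DNA damage repair alterations exposed to each compound.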

Setting [7] is: at 5.0 µM (retest, dose inferred, filed as 0.5).
Setting [8] is: at 50.0 µM (retest, dose inferred, filed as 5.0).

For the molecule `OC(c1cc2ccc(C(F)(F)F)cc2c2cc(C(F)(F)F)ccc12)C1CCCCN1` (stereo not given), the growth inhibition in assay [1] (setting [7]) was 85% (active); in assay [1] (setting [8]), 98% (active); in assay [1] (at 50.0 µM) it was 89.6% (active); in assay [2] (setting [7]), 77% (active); in assay [2] (setting [8]) it was 98% (active); in assay [2] (at 50.0 µM), 92% (active). The growth inhibition in assay [3] (setting [7]) was 96% (active); in assay [3] (setting [8]) it was 98% (active); in assay [3] (at 50.0 µM), 88.9% (active); in assay [4] (setting [7]), 44%; in assay [4] (setting [8]) it was 97% (active); in assay [4] (at 50.0 µM) it was 88.2% (active). For the same molecule, the growth inhibition in assay [5] (setting [7]) is 91% (active); in assay [5] (setting [8]), 99% (active); in assay [5] (at 50.0 µM), 85.5% (active); in assay [6] (setting [7]), 97% (active); in assay [6] (setting [8]), 97% (active); in assay [6] (at 50.0 µM) it was 85.7% (active).

Turning to `CCC(=O)c1cc([N+](=O)[O-])c(Br)s1`, the growth inhibition in assay [1] (setting [7]) was 99% (active); in assay [1] (setting [8]), 99% (active); in assay [1] (at 50.0 µM), 99.7% (active); in assay [2] (setting [7]), 99% (active); in assay [2] (setting [8]) it was 100% (active); in assay [2] (at 50.0 µM), 99.6% (active). Moreover, the growth inhibition in assay [3] (setting [7]) is 100% (active); in assay [3] (setting [8]), 100% (active); in assay [3] (at 50.0 µM) it was 99.6% (active); in assay [4] (setting [7]), 99% (active); in assay [4] (setting [8]), 99% (active); in assay [4] (at 50.0 µM), 98.8% (active). Moreover, the growth inhibition in assay [5] (setting [7]) is 100% (active); in assay [5] (setting [8]), 99% (active); in assay [5] (at 50.0 µM) it was 99.5% (active); in assay [6] (setting [7]), 99% (active); in assay [6] (setting [8]), 99% (active); in assay [6] (at 50.0 µM), 99.5% (active).

With `CCCC[n+]1c(/C=C\c2c(OC)cc(OC)cc2OC)ccc2ccccc21`, the growth inhibition in assay [1] (setting [7]) is 64%; in assay [1] (setting [8]), 97% (active); in assay [1] (at 50.0 µM) it was 88.8% (active); in assay [2] (setting [7]), 61%; in assay [2] (setting [8]), 99% (active); in assay [2] (at 50.0 µM), 90.8% (active). The growth inhibition in assay [3] (setting [7]) was 67%; in assay [3] (setting [8]), 99% (active); in assay [3] (at 50.0 µM), 91.7% (active); in assay [4] (setting [7]), 56%; in assay [4] (setting [8]), 99% (active); in assay [4] (at 50.0 µM) it was 89.7% (active). For the same molecule, the growth inhibition in assay [5] (setting [7]) is 86% (active); in assay [5] (setting [8]), 98% (active); in assay [5] (at 50.0 µM) it was 90.1% (active); in assay [6] (setting [7]), 44%; in assay [6] (setting [8]) it was 97% (active); in assay [6] (at 50.0 µM), 88% (active).

As for `O=C(Cc1ccccc1)C(F)(F)F`, the growth inhibition is 10% in assay [1] (setting [7]); 70% (active) in assay [1] (setting [8]); -8.45% in assay [1] (at 50.0 µM); 3% in assay [2] (setting [7]); 15% in assay [2] (setting [8]); 1.95% in assay [2] (at 50.0 µM). The growth inhibition in assay [3] (setting [7]) was 4%; in assay [3] (setting [8]), 20%; in assay [3] (at 50.0 µM) it was 42.2%; in assay [4] (setting [7]) it was 4%; in assay [4] (setting [8]), 2%; in assay [4] (at 50.0 µM), -15.6%. Also, the growth inhibition is 2% in assay [5] (setting [7]); 19% in assay [5] (setting [8]); -7.95% in assay [5] (at 50.0 µM); 0% in assay [6] (setting [7]); 18% in assay [6] (setting [8]); 58.8% in assay [6] (at 50.0 µM).

Regarding `COC(=O)Nc1nc2ccc(C3(c4ccc(F)cc4)OCCO3)cc2[nH]1`, the growth inhibition in assay [1] (setting [7]) was 25%; in assay [1] (setting [8]), 51%; in assay [1] (at 50.0 µM) it was -6.5%; in assay [2] (setting [7]), 9%; in assay [2] (setting [8]), 67%; in assay [2] (at 50.0 µM) it was 35%. For the same molecule, the growth inhibition in assay [3] (setting [7]) is 20%; in assay [3] (setting [8]) it was 55%; in assay [3] (at 50.0 µM), 79% (active); in assay [4] (setting [7]) it was 11%; in assay [4] (setting [8]) it was 36%; in assay [4] (at 50.0 µM), 56.2%. For the same molecule, the growth inhibition is 22% in assay [5] (setting [7]); 72% (active) in assay [5] (setting [8]); 84.1% (active) in assay [5] (at 50.0 µM); 18% in assay [6] (setting [7]); 76% (active) in assay [6] (setting [8]); 80% (active) in assay [6] (at 50.0 µM).

Take `Nc1ccc(C(=O)/C=C/c2ccccc2)cc1`: the growth inhibition in assay [1] (setting [7]) was 6%; in assay [1] (setting [8]) it was 57%; in assay [1] (at 50.0 µM), 67.8%; in assay [2] (setting [7]), 12%; in assay [2] (setting [8]), 58%; in assay [2] (at 50.0 µM) it was 85.3% (active). The growth inhibition in assay [3] (setting [7]) is 11%; in assay [3] (setting [8]), 75% (active); in assay [3] (at 50.0 µM), 78.1% (active); in assay [4] (setting [7]) it was 4%; in assay [4] (setting [8]), 21%; in assay [4] (at 50.0 µM), 8.95%. For the same molecule, the growth inhibition in assay [5] (setting [7]) was 5%; in assay [5] (setting [8]), 81% (active); in assay [5] (at 50.0 µM), 94.5% (active); in assay [6] (setting [7]), 4%; in assay [6] (setting [8]) it was 53%; in assay [6] (at 50.0 µM) it was 96.3% (active).

As to `C=C(C)C1CC2(C)C(C)CC(O)CC2C(OC(=O)C=C(C)C)C1O` (stereo not given), the growth inhibition in assay [1] (setting [7]) was 26%; in assay [1] (setting [8]), 73% (active); in assay [1] (at 50.0 µM), 78.3% (active); in assay [2] (setting [7]), 12%; in assay [2] (setting [8]), 58%; in assay [2] (at 50.0 µM), 69.1%. Also, the growth inhibition is 21% in assay [3] (setting [7]); 78% (active) in assay [3] (setting [8]); 79.8% (active) in assay [3] (at 50.0 µM); 17% in assay [4] (setting [7]); 25% in assay [4] (setting [8]); 47% in assay [4] (at 50.0 µM). Also, the growth inhibition is 15% in assay [5] (setting [7]); 78% (active) in assay [5] (setting [8]); 80.1% (active) in assay [5] (at 50.0 µM); 32% in assay [6] (setting [7]); 82% (active) in assay [6] (setting [8]); 69% in assay [6] (at 50.0 µM).

Regarding `Cc1ccc(Nc2ccc(O)c3c2C(=O)c2c(O)ccc(Nc4ccc(C)cc4)c2C3=O)cc1`, the growth inhibition in assay [1] (setting [7]) was 5%; in assay [1] (setting [8]) it was 4%; in assay [1] (at 50.0 µM), 10.3%; in assay [2] (setting [7]), 1%; in assay [2] (setting [8]), -1%; in assay [2] (at 50.0 µM), 7.15%. In addition, the growth inhibition in assay [3] (setting [7]) is 12%; in assay [3] (setting [8]) it was 14%; in assay [3] (at 50.0 µM), 12.8%; in assay [4] (setting [7]) it was 0%; in assay [4] (setting [8]), -1%; in assay [4] (at 50.0 µM), 72.5% (active). Also, the growth inhibition in assay [5] (setting [7]) is -2%; in assay [5] (setting [8]) it was -5%; in assay [5] (at 50.0 µM), -3.8%; in assay [6] (setting [7]), -2%; in assay [6] (setting [8]) it was -65%; in assay [6] (at 50.0 µM), 17.4%.

Take `O=Cc1ccc(-c2ccc(-c3ccc(CO)s3)o2)s1`: the growth inhibition is 20% in assay [1] (setting [7]); 62% in assay [1] (setting [8]); 17.2% in assay [1] (at 50.0 µM); 11% in assay [2] (setting [7]); 45% in assay [2] (setting [8]); 4.65% in assay [2] (at 50.0 µM). Also, the growth inhibition in assay [3] (setting [7]) is 5%; in assay [3] (setting [8]), 77% (active); in assay [3] (at 50.0 µM), 44.5%; in assay [4] (setting [7]), 3%; in assay [4] (setting [8]), 33%; in assay [4] (at 50.0 µM), -8.55%. Moreover, the growth inhibition was 21% in assay [5] (setting [7]); 53% in assay [5] (setting [8]); 16.5% in assay [5] (at 50.0 µM); 20% in assay [6] (setting [7]); 84% (active) in assay [6] (setting [8]); 65.3% in assay [6] (at 50.0 µM).

Turning to `CC(CSc1n[nH]c(=S)s1)c1ccccc1` (stereo not given), the growth inhibition in assay [1] (setting [7]) was 7%; in assay [1] (setting [8]), 93% (active); in assay [1] (at 50.0 µM), 97.1% (active); in assay [2] (setting [7]), 11%; in assay [2] (setting [8]), 96% (active); in assay [2] (at 50.0 µM), 95.8% (active). Moreover, the growth inhibition is 14% in assay [3] (setting [7]); 96% (active) in assay [3] (setting [8]); 95.8% (active) in assay [3] (at 50.0 µM); 1% in assay [4] (setting [7]); 93% (active) in assay [4] (setting [8]); 95.2% (active) in assay [4] (at 50.0 µM). Moreover, the growth inhibition in assay [5] (setting [7]) was 23%; in assay [5] (setting [8]), 94% (active); in assay [5] (at 50.0 µM) it was 96.3% (active); in assay [6] (setting [7]), 12%; in assay [6] (setting [8]) it was 94% (active); in assay [6] (at 50.0 µM), 95.1% (active).
